# KDM4E inh: qHTS Assay for Inhibitors of Human Jumonji Domain Containing 2E (JMJD2E) | 230,000 tested, 1.6% active | JMJD2E catalytic domain, FDH-coupled NADH fluorescence (FDH is formaldehyde dehydrogenase) | Lysine-specific demethylase 4E (Homo sapiens), B2RXH2 | Potency, µM (highest dose often 57.1 µM), without a hit: top-dose activity change, negative = inhibition, usual class: inhibitors; active means well fitted inhibition curve with a large enough effect, not every such curve was filed as active; inconclusive means small, poorly fitted or top-dose-only effect, or another doubt; inactive means no such curve, though single readings can be large or run the other way;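 further: potency means the concentration at half of the fitted maximal effect; 0% = wells with enzyme and -100% = buffer wells without enzyme; nearly all actives have a fitted effect of over 50% in size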
# BAZ2B inh: qHTS Assay for Inhibitors of BAZ2B; AlphaScreen BAZ2B-H3K14Ac peptide displacement; AID 504333, 2011; Potency, µM (titrated, usually from 114 µM), without a hit: at the top dose activity change, negative = inhibition, actives largely listed as inhibitors; Bromodomain adjacent to zinc finger domain protein 2B (Homo sapiens), Q9UIF8; 360,000 tested, 4.4% active; further: potency means the concentration at half of the fitted maximal effect; on the % scale 0 is the no-effect control and ±100 the full control effect; nearly all actives have a fitted effect of over 60% in size
#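 AlphaScreen displacement of biotin-H3(5-23)K14Ac peptide (50 nM final) from BAZ2B (50 nM final) in PBS pH 7.4, 0.01% Tween-20; complex preformed 30 min RT, then compounds (top 110 uM) 30 min RT, beads 20 min dark.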
# HP1b binding inh: HTS for Inhibitors of HP1-beta Chromodomain Interactions with Methylated Histone Tails. Potency, µM (doses to about 114 µM), for inactives: at the top dose activity change, negative = inhibition, most hits filed as inhibitors. 390,000 tested, 0.56% active. AID 540317, 2011. AlphaScreen HP1-beta / biotin-H3K9me3 peptide binding; further: potency means the concentration at half of the fitted maximal effect; nearly all actives have a fitted effect of over 70% in size
#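 AlphaScreen: HP1-beta (50 nM) preformed 30 min with biotin-H3(1-18)K9me3 peptide (50 nM) in PBS pH 7.4, 0.01% Tween-20. Compound added for 30 min at RT, then streptavidin donor/nickel chelate acceptor beads (10 ug/mL) for 30 min.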
# L3MBTL1 block: qHTS Assay for the Inhibitors of L3MBTL1 | AID 485360, 2010 | Lethal(3)malignant brain tumor-like protein 1 (Homo sapiens), Q9Y468 | AlphaScreen L3MBTL1–H3K9me1 peptide binding | Potency, µM (top dose mostly 57.1 µM), without a hit: top-dose activity, negative = inhibition, actives largely listed as inhibitors | 230,000 tested, 0.66% active; further: potency means the concentration at half of the fitted maximal effect; on the % scale 0 is the no-effect control and ±100 the full control effect; nearly all actives have a fitted effect of over 60% in size
# Target sequence (Q9Y468 whole entry, looked up): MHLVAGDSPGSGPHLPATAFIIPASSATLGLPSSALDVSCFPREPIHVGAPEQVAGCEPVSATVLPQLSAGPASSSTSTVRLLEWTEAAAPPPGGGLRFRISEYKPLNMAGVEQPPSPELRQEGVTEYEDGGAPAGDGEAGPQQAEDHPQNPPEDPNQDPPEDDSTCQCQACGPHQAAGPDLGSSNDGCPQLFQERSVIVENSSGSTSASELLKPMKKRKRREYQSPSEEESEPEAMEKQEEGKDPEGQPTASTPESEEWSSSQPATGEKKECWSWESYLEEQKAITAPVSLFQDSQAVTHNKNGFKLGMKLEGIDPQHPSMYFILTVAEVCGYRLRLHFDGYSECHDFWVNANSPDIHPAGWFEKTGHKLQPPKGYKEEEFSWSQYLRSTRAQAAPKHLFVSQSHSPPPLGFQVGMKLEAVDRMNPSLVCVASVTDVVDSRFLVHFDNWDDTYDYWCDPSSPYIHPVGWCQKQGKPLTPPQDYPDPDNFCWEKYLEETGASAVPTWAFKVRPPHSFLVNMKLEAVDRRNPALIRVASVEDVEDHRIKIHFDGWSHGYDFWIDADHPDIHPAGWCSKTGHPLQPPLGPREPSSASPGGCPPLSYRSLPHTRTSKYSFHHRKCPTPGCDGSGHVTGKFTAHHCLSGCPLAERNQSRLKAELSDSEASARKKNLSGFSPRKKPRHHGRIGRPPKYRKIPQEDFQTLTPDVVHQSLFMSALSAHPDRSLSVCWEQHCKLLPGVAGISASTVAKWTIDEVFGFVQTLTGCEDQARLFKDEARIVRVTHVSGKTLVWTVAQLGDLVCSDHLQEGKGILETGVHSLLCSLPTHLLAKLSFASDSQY
#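 First, the protein-peptide complex forms for 30 min at room temperature (L3MBTL1 50 nM, biotinylated H3K9me1 peptide 75 nM). Next, compounds are pin-transferred and incubated 30 min. Finally, AlphaScreen beads are added and read after 30 min.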
# JMJD2A Tudor inh: qHTS Assay for Inhibitors of JMJD2A-Tudor Domain. AID 504339, 2011. Potency, µM (titrated, usually from 114 µM), for the others: top-dose activity change, negative = inhibition, actives largely listed as inhibitors. 390,000 tested, 4.4% active. Lysine-specific demethylase 4A (Homo sapiens), O75164. AlphaScreen JMJD2A-Tudor / H3K4me3 peptide binding; further: potency means the concentration at half of the fitted maximal effect; on the % scale 0 is the no-effect control and ±100 the full control effect; nearly all actives have a fitted effect of over 50% in size
# PI5P4Ka inh: qHTS for Inhibitors of phosphatidylinositol 5-phosphate 4-kinase (PI5P4K); Phosphatidylinositol 5-phosphate 4-kinase type-2 alpha (Homo sapiens), P48426; PI5P4Kalpha enzyme, ADP-Glo luminescence, 60 min; active compounds read low; max response, %; 330,000 tested, 1.2% active; active means max response of -50% or lower; inconclusive means between -30% and -50%; inactive means -30% or higher; further: value at the top dose of about 77 µM; on the % scale 0 is the no-effect control and ±100 the full control effect
#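 Single end-point luminescence (ADP-Glo) quantified ADP from PI5P4Kalpha turnover; ATP 5 microM final, 1 h at RT, 0.1% CHAPS and 0.28 mM EGTA in HEPES pH 7.4.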
# An asterisk follows results filed as active; ? = inconclusive; . = not tested or not shown; [ ] = dose if it differs, or a comment. An excerpt weighted towards active compounds, which were near 5.7% of everything screened. Unless noted, the call rests on the fitted dose curve; in most records, active means well fitted inhibition curve with a large enough effect; inconclusive means small, poorly fitted or top-dose-only effect; inactive means no such curve, though single readings can be large or run the other way.
SMILES,KDM4E inh,BAZ2B inh,HP1b binding inh,L3MBTL1 block,JMJD2A Tudor inh,PI5P4Ka inh
CCOC(=O)c1[nH]cnc1C(=O)NC(C)C,-1%,-37%,-8%,4%,35µM*,-4
CNc1nc(NN)nc(Nc2ccccc2)n1,.,28µM*,41%,-2%[2.29 µM],25µM*,-5
CN(C)c1ccnc2c[cH-]cc12.[Fe].c1ccc(-[c-]2[c-](-c3ccccc3)[c-](-c3ccccc3)[c-](-c3ccccc3)[c-]2-c2ccccc2)cc1 (configuration not stated),2%,1.6µM*,3.2µM*,.,4µM*,-9
COc1ccc(OC)c(C2C(C(=O)c3ccco3)=C(O)C(=O)N2Cc2cccnc2)c1 (configuration not stated),.,?,36%,.,-21%,-1
CCc1ccc2[nH]c(=O)c(C3C(C#N)=C(N)Oc4c3ccc3cccnc43)cc2c1 (configuration not stated),?,?,13%,-3%,?,-51*
COc1cc(C2CC(=O)N(c3ccc(C)c(Cl)c3)C3=C2C(=O)OC3)cc(OC)c1OC (configuration not stated),.,-35%,12%,.,-9%,.
NS(=O)(=O)c1ccc(NC(=O)CN2C(=O)COc3ccc(Cl)cc32)cc1,.,-38%,18%,.,?,.
CN=c1scc(C)n1/N=C/c1ccc(O)cc1O,-3%,40µM*,-38%,-14%,?,-3
CC(=O)Nc1cc(ON=C(C)C)cc([N+](=O)[O-])c1,3%,-10%,24%,6%,-6%,-2
Cn1c(N)c(C(=O)COC(=O)c2ccc(S(=O)(=O)N3CCCCC3)cc2)c(=O)n(C)c1=O,9%,.,.,47%,.,.
COC(=O)c1cc(C#N)c(=O)[nH]c1C,-1%,1%,45%,21%,-1%,4
O=c1cc[nH]c2c1ccc1cccnc12,.,56µM*,56%,-8%,-28%,-3
CCCCN1CCCc2cc(CN(CCCN3CCOCC3)C(=O)Nc3ccc(OCC)cc3)ccc21,.,-26%,?,.,13µM*,.
CC(C)CCNC(=O)COc1ccc2c(c1)C(=O)CC(C)(C)O2,?,2%,33%,.,9%[57.1 µM],4
O=[N+]([O-])c1cccc(OCc2cn3cccnc3n2)c1,-3%,-12%,?,.,-4%[11.4 µM],11
CCOC(=O)c1cc2occc2n1CCCN1C(=O)c2ccccc2C1=O,3%,50µM*,?,.,?,.
CCCCCn1c(=O)[nH]c2cc(C(=O)NCc3ccc(C)cc3)ccc2c1=O,.,-1%,10%,.,-3%,.
CCC(=NNc1ccc([N+](=O)[O-])cc1[N+](=O)[O-])c1ccccc1,.,.,.,.,.,6
Cc1ccc(-n2nc(C(=O)N3CCN(c4ccc(F)cc4)CC3)c(=O)n(C)c2=O)cc1,.,-16%,14%[57 µM],.,-19%,.
O=C1C2C(c3ccccc3)CC=CC2C(c2cccc([N+](=O)[O-])c2)N1Cc1ccccc1 (configuration not stated),.,.,10%,.,-32%,.
CC(=O)c1sc(Nc2cccc(C)c2)nc1C,?,50µM*,45%,-3%,0%,8
CCNC(=O)C1(C)CCCN1C(=O)c1ccc2c(c1)OCO2 (configuration not stated),.,.,.,.,.,5
COc1cccc(N=C2NC(=O)/C(=C/c3cc([N+](=O)[O-])ccc3O)S2)c1,.,56µM*,?,.,?,-76*
